Sampled rows, rich in hits. Any-hit rate of the full collection: about 1.1%.
Sa ugtP lethal – growth inhibition of ugtP-null S. aureus, primary screen, RN4220 ugtP deletion, OD600; 16 h; actives 0.54% (n = 330,000); growth inhibition, % (no concentration beside the values); AID 1259309, 2017; in the data active means growth inhibition above about 68%;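 further: plate controls were untreated wells for no effect and antibiotic for full effect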
Mtb hypoxia inh – PubChem AID 1159583; actives 0.1% (n = 300,000); M. tuberculosis hypoxia-regulated fluorescent reporter, fluorescence; fluorescence inhibition, % (test concentration not listed); in the data active means fluorescence inhibition mostly above about 23%, no sharp cut-off; inactive means mostly below about 17%
PriA SSB inh – inhibitors of Klebsiella pneumoniae PriA binding to SSB C-terminal tail, primary screen, biochemical, AlphaScreen; AlphaScreen SSBct-PriA binding, biotinylated peptide; inhibition, % at 33 µM; actives 0.6% (n = 430,000); AID 1272365, 2023; in the data active means inhibition mostly above about 37%, no sharp cut-off; inactive means mostly below about 20%;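 further: plate controls were negative control peptide for no effect and reference peptide for full effect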
RN4220 kill – growth inhibition of S. aureus RN4220, primary screen, OD600; 16 h; inhibition, % (no concentration beside the values); actives 0.33% (n = 330,000); in the data active means inhibition above about 85%;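 further: plate controls were untreated cells for no effect and reference antibiotic for full effect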
Active calls of the source: *; · = not tested or not shown; ! = a repeat was not active.

SMILES	Sa ugtP lethal	Mtb hypoxia inh	PriA SSB inh	RN4220 kill
CCN(CC)CCOc1ccc(C(=C(Cl)c2ccccc2)c2ccccc2)cc1	71	·	·	97*!
O=C(Nc1ccccc1Cc1ccccc1)c1ccccc1NS(=O)(=O)c1ccc(Cl)s1	·	·	-4	·
CCCOc1c(Cl)cc(C=NO)cc1OCC	93*	·	-16	-3
Oc1cccc2ccc(/C=C/c3ccccc3Cl)nc12	91*	11	-1	83
COc1cccc(OCC(=O)NCc2cc(C)oc2C)c1	·	·	-5	·
O=C(Nc1nc2c(s1)C(=O)CCC2)c1cccc(-n2ccc3ccccc32)c1	·	·	-1	·
CC1=C(C(=O)OCc2ccc([N+](=O)[O-])cc2)N2C(=O)C(NC(=O)Cc3ccccc3)C2SC1 (configuration not stated)	0	0	-10	2
O=S(=O)(NC1CC(NS(=O)(=O)OCC(Cl)(Cl)Cl)C2CCCCC12)OCC(Cl)(Cl)Cl (configuration not stated)	95*	5	1	101*
CCc1ccccc1NCC(=O)Nc1ccc(Cl)c(C(F)(F)F)c1	90*	3	-15	83
CC1CCCN(C(=O)CSc2nnc(-c3ccc(O)cc3)o2)C1 (configuration not stated)	5	18	-17	1
O=C(Oc1c(Cl)cc(Cl)c2cccnc12)c1cccc([N+](=O)[O-])c1	97*	-3	30	97*
O=C(Cn1c(-c2ccccn2)nc2ccccc21)Nc1ccccc1F	·	·	-15	·
CCN(CC)CCCNc1nc2cc(OC)c(OC)cc2c2nc(-c3ccccc3)nn12	-8	72*	18	18
Cc1c(C2C(C#N)=C(N)N(c3ccccc3C#N)C3=C2C(=O)CCC3)cnn1C (configuration not stated)	11	14	38*	7
Cc1cc(CNC(=O)C2(c3cccs3)CCCC2)c(C)o1	·	·	-8	·
O=C(NC(NC(=S)Nc1cccc(C(=O)O)c1)C(Cl)(Cl)Cl)OCc1ccccc1 (configuration not stated)	9	4	5	3
CC(C)Oc1ccc(C(=O)NCCCN2CCOC(c3ccccc3)C2)cc1 (configuration not stated)	·	·	-14	·
O=C(Nc1cnn(C2CCOCC2)c1)c1ccc(Br)o1	·	·	9	·
COc1ccc(NC(C)=O)cc1NS(=O)(=O)c1c[nH]c(=O)[nH]c1=O	·	·	1	·
Cc1c(Cl)cccc1S(=O)(=O)NCC1CCN(c2nc3ccccc3o2)CC1	·	·	-8	·
Cc1ccc(C(=O)N/C(=C\c2ccco2)C(=O)NCCCn2ccnc2)cc1	-2	-3	103*	-8
O=C(Nc1nc(-c2ccccn2)cs1)NC1CCCC1	·	·	130*	·
O=C1NC(c2ccccn2)Nc2sc3c(c21)CCC3 (configuration not stated)	-6	-1	81*	3
CCCCCc1cc(=O)oc2c(C(CCN3CCCCC3)c3ccc4c(c3)OCO4)c(OC)cc(OC)c12 (configuration not stated)	18	·	42*	13
CCCCCCn1c2c(c(=N)c3c1CCC3)CCC2	2	13	-6	3
SMILES	Sa ugtP lethal	Mtb hypoxia inh	PriA SSB inh	RN4220 kill
O=C(COc1ccc(Cl)cc1Cl)Nc1ccccc1Cc1nc(-c2ccco2)no1	·	·	-11	·
CCC(CC)n1ccc(C(=O)Nc2nc(-c3ccccn3)cs2)n1	·	·	3	·
COc1ccc(-c2nnc(NC(=O)c3ccc([N+](=O)[O-])o3)o2)c(OC)c1	96*	·	0	2
CCOc1ccc(/C=C/C(=O)c2c(O)c3ccccc3oc2=O)cc1	92*	-1	-8	-5
COc1ccc2nc(N=Cc3c(C)[nH]n(-c4ccc(C)cc4C)c3=O)sc2c1	-1	-4	48*	-3
CCOc1ccc(/C=C2\SC(=S)N(NS(=O)(=O)c3ccc(C)cc3)C2=O)cc1OC	85	4	9	86*
S=C1NC2(CCCCC2)Cc2ccccc21	6	4	44*	-2
COC1=C(Nc2ccccc2OC)C(=O)c2ccccc2C1=O	7	-9	68*	28
Cn1cnnc1SCc1ccc(O)c2ncccc12	·	·	125*	·
CN(C)CCSc1nc2cc(S(=O)(=O)N3CCCCC3)ccc2o1	5	35*	-1	5
CN(C)CCCN(C(=O)c1sc2ccccc2c1Cl)c1nc2c(F)cccc2s1	-12	-1	13	-3
O=C(CN1CC(=O)Oc2ccccc21)OCC(=O)c1ccc(F)cc1	-1	0	77*	-2
CCC(NC(=O)c1nnn(-c2ccccc2OC)c1-c1ccccn1)c1cccs1 (configuration not stated)	·	·	-7	·
Cc1cc(O[C@H]2CCN(S(=O)(=O)c3ccc(-c4ccc(F)cc4)cc3)C2)cc(=O)o1	·	·	-7	·
CCCCCC(=O)NNC(=O)c1c(O)c2ccccc2n(CC)c1=O	-7	5	-9	24
COc1cc2ccccc2cc1C(=O)NN=Cc1ccc2c(c1)OCO2	2	1	-1	0
Cc1csc(=O)n1CC(=O)Nc1nc(-c2ccccn2)cs1	·	·	107*	·
O=C(CNC(=O)c1ccco1)Nc1nc(-c2ccccn2)cs1	·	·	96*	·
O=C(NCCCn1ccnc1)C(=O)NCC1OCCN1C(=O)c1ccc2c(c1)OCO2 (configuration not stated)	·	·	71*	·
COc1ccc(-c2nc(N3CCN(C)CC3)sc2-c2ccc(OC)cc2)cc1	99*	-3	8	-4
Clc1ccc(/C=C/c2nc3ccccc3[nH]2)c(Cl)c1	92*	17	-11	75
O=C(Cl)c1cc(Cl)ccn1	·	·	83*	·
O=S(=O)(NCCOc1ccc2c(c1)OCO2)c1cc(C(F)(F)F)ccc1Cl	·	·	9	·
CS(=O)(=O)N1CCC(C(=O)Nc2nc(-c3ccc(-c4ccccc4)cc3)cs2)CC1	·	·	-25	·
COc1ccc(CC(=O)NCCCS(=O)(=O)N2CCN(c3ccccc3)CC2)cc1	·	·	-13	·
SMILES	Sa ugtP lethal	Mtb hypoxia inh	PriA SSB inh	RN4220 kill
Cc1ccc(-c2nc3ccccc3nc2-c2ccccc2)cc1	86*	3	-46	-2
O=C(Cn1nc2ccccc2n1)NN=Cc1cc([N+](=O)[O-])ccc1O	88*	6	-14	95*
Cc1ccccc1NC(=S)NC(=O)c1cc2c(C)cn(-c3ccccc3)c2s1	·	·	10	·
CCOc1ccc(-c2ccc(/C=C3/C(=N)N4C=CSC4=NC3=O)o2)c([N+](=O)[O-])c1	40	1	9	8
O=C(O)c1cn(C2CC2)c2cc(N3CCN(S(=O)(=O)c4ccc5c(c4)OCCO5)CC3)c(F)cc2c1=O	100*	·	-10	99*
CN(C)c1ccc(/C=C/C(=O)c2c(O)c3ccccc3oc2=O)cc1	-7	2	-7	6
CCOc1ccc2oc(C(=O)OCC(=O)NC3CCCCC3)c(C)c2c1	11	32*	-8	-1
CCC1OC(=O)C(C)C(OC2C[C@@](C)(OC)C(O)C(C)O2)C(C)C(OC2OC(C)CC(N(C)C)C2O)[C@](C)(OC)CC(C)C(=O)C(C)C(O)[C@]1(C)O (some centres not stated)	100*	·	·	101*
CCOc1ccc(-c2csc(SCc3ccc(C(=O)NCc4ccccn4)o3)n2)cc1	·	·	14*	·
CC(C)(C)c1ccc(C(=O)NC(=S)Nc2ccc(N3CCOCC3)cc2)cc1	-8	·	-3	-8
CSc1cccc(-n2nnc(C(=O)OCc3ccccc3F)c2C)c1	·	·	-34	·
